Activity calls are given as the source filed them. Rule for the calls: active = hit-call score of the fitted dose curve at least 0.9, where 1 is the maximum; inactive = score below 0.9.

Holding throughout (conditions): mRNA level, 48 h; actives raise or lower the signal
Read-out in test [1]: ATP-citrate lyase (ACLY), ACLY (gene 47)
The test can be described thus: LTEA_HepaRG_ACLY: Life Technologies and Expression Analysis (LTEA) Assay for ATP-citrate lyase (ACLY) using HepaRG (AID 2283466). The essentials:
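Differentiated human HepaRG cells in serum-free induction medium exposed 48 h, in duplicate, to eight half-log concentrations from 100 uM top in 0.5% DMSO; ACLY mRNA measured by qRT-PCR, normalized to ACTB, GAPDH, POLR2A, fitted bidirectionally versus DMSO.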

Read-out in test [2]: Peroxisomal acyl-coenzyme A oxidase 1 (ACOX1) gene, ACOX1 (gene 51)
Kind of test: LTEA_HepaRG_ACOX1: Life Technologies and Expression Analysis (LTEA) Assay for Peroxisomal acyl-coenzyme A oxidase 1 (ACOX1) gene using HepaRG (AID 2283467). The essentials: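 Differentiated human HepaRG cells were exposed in duplicate for 48 h in serum-free induction medium to eight half-log concentrations up to 100 uM in 0.5% DMSO. ACOX1 mRNA was then quantified by TaqMan qRT-PCR, normalized to ACTB, GAPDH and POLR2A.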

Read-out in test [3]: Alkaline Phosphatase, Placental (ALPP) gene, ALPP (gene 250)
The test can be described thus: LTEA_HepaRG_ALPP: Life Technologies and Expression Analysis (LTEA) Assay for Alkaline Phosphatase, Placental (ALPP) gene using HepaRG (AID 2283468). The essentials:
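Expression of ALPP was quantified by qRT-PCR against three housekeeping genes in human HepaRG cultures treated for 48 h with an eight-point concentration series up to 100 uM. Activity in either direction was fitted relative to 0.5% DMSO.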

Read-out in test [4]: Bcl-2 (BAD) gene, BAD (gene 572)
The test can be described thus: LTEA_HepaRG_BAD: Life Technologies and Expression Analysis (LTEA) Assay for Bcl-2 (BAD) gene using HepaRG (AID 2283469). The method in brief: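 Differentiated human HepaRG cells in serum-free induction medium were exposed in duplicate for 48 h to eight concentrations (top 100 uM, half-log steps, 0.5% DMSO). BAD mRNA was quantified by qRT-PCR normalised to ACTB, GAPDH and POLR2A, with bidirectional fitting versus DMSO.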

Read-out in test [5]: Bcl-2 (BAX) gene, BAX (gene 581)
The test can be described thus: LTEA_HepaRG_BAX: Life Technologies and Expression Analysis (LTEA) Assay for Bcl-2 (BAX) gene using HepaRG (AID 2283470). The essentials:
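Differentiated human HepaRG cells, plated 48 h then switched to serum-free induction medium, were exposed 48 h to 8 half-log concentrations up to 100 uM in 0.5% DMSO; BAX mRNA measured by qRT-PCR, normalized to ACTB, GAPDH, POLR2A.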

Read-out in test [6]: adenosine kinase (ADK) gene, ADK (gene 132)
Kind of test: LTEA_HepaRG_ADK: Life Technologies and Expression Analysis (LTEA) Assay for adenosine kinase (ADK) gene using HepaRG (AID 2283471). The essentials: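 HepaRG (human liver), 48 h chemical exposure, 8-pt half-log series, top 100 uM, 0.5% DMSO vehicle. Readout: ADK mRNA by qRT-PCR vs housekeeping genes; bidirectional curve fit relative to DMSO baseline.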

Read-out in test [7]: Alpha-fetoprotein (AFP) gene, AFP (gene 174)
The test can be described thus: LTEA_HepaRG_AFP: Life Technologies and Expression Analysis (LTEA) Assay for Alpha-fetoprotein (AFP) gene using HepaRG (AID 2283472). The essentials:
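Human HepaRG cells plated 48 h, then switched to serum-free induction medium and exposed in duplicate for 48 h to 8-point half-log series from 100 uM in 0.5% DMSO. AFP mRNA by qRT-PCR, normalized to ACTB, GAPDH, POLR2A; bidirectional fit versus DMSO.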

Read-out in test [8]: BCL2L11 (gene 10018)
The test can be described thus: LTEA_HepaRG_BCL2L11: Life Technologies and Expression Analysis (LTEA) Assay for Bcl-2 (BCL2L11) gene using HepaRG (AID 2283473). The essentials:
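Cells were plated, cultured 48 h, switched to serum-free induction medium, then dosed in duplicate for 48 h at eight half-log concentrations up to 100 uM. Lysates underwent RNA isolation and TaqMan qRT-PCR; gain or loss versus DMSO was fitted.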

Read-out in test [9]: Apolipoprotein A-V (APOA5) gene, APOA5 (gene 116519)
The test can be described thus: LTEA_HepaRG_APOA5: Life Technologies and Expression Analysis (LTEA) Assay for Apolipoprotein A-V (APOA5) gene using HepaRG (AID 2283474). The method in brief: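 Human liver HepaRG cells are treated 48 h with test chemicals (100 uM top, half-log dilutions, 0.5% DMSO). APOA5 mRNA induction or loss is measured by qRT-PCR relative to vehicle.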

Read-out in test [10]: Apoptosis regulator Bcl-2 (Homo sapiens) (UniProt P10415)
The test can be described thus: LTEA_HepaRG_BCL2: Life Technologies and Expression Analysis (LTEA) Assay for Bcl-2 gene using HepaRG (AID 2283475). The essentials:
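Differentiated HepaRG cells in serum-free induction medium were exposed for 48 h to eight half-log concentrations up to 100 uM in 0.5% DMSO, in duplicate. BCL2 mRNA was quantified by TaqMan qRT-PCR normalised to ACTB, GAPDH and POLR2A, with bidirectional fitting versus DMSO.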

Read-out in test [11]: Bcl-2 (BID) gene, BID (gene 637)
Kind of test: LTEA_HepaRG_BID: Life Technologies and Expression Analysis (LTEA) Assay for Bcl-2 (BID) gene using HepaRG (AID 2283476). The method in brief: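 Differentiated HepaRG cells in serum-free induction medium were exposed in duplicate for 48 h to eight half-log concentrations up to 100 uM in 0.5% DMSO. BID mRNA was quantified by qRT-PCR, normalized to ACTB, GAPDH and POLR2A.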

Read-out in test [12]: Caspase-3 (Homo sapiens) (UniProt P42574)
The test can be described thus: LTEA_HepaRG_CASP3: Life Technologies and Expression Analysis (LTEA) Assay for cysteine-aspartic acid protease (CASP3) using HepaRG (AID 2283477). The essentials: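 In HepaRG liver cells dosed for 48 h at up to 100 uM (eight-point, duplicate), CASP3 expression changes are scored by qRT-PCR. Activity is fitted in both directions with 0.5% DMSO as baseline.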

Read-out in test [13]: Cytochrome P450 (CYP24A1), CYP24A1 (gene 1591)
Kind of test: LTEA_HepaRG_CYP24A1: Life Technologies and Expression Analysis (LTEA) Assay for Cytochrome P450 (CYP24A1) using HepaRG (AID 2283478). The essentials: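 Human liver HepaRG cultures receive each chemical for 48 h across an eight-point half-log series topping at 100 uM in 0.5% DMSO. Induction or suppression of CYP24A1 mRNA is scored relative to vehicle after housekeeping-gene normalization.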

Read-out in test [14]: Cytochrome P450 (CYP1A2), CYP1A2 (gene 1544)
The test can be described thus: LTEA_HepaRG_CYP1A2: Life Technologies and Expression Analysis (LTEA) Assay for Cytochrome P450 (CYP1A2) using HepaRG (AID 2283479). The method in brief: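 Assesses CYP1A2 mRNA in human HepaRG liver cells after 48 h chemical exposure at up to 100 uM. Values come from qRT-PCR with bidirectional curve fitting relative to DMSO.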

Read-out in test [15]: cysteine-aspartic acid protease (CASP8), CASP8 (gene 841)
The test can be described thus: LTEA_HepaRG_CASP8: Life Technologies and Expression Analysis (LTEA) Assay for cysteine-aspartic acid protease (CASP8) using HepaRG (AID 2283480). The essentials:
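Differentiated human HepaRG cells, plated 48 h then switched to serum-free induction medium, were exposed in duplicate for 48 h to 8 half-log concentrations up to 100 uM in 0.5% DMSO. CASP8 mRNA was quantified by qRT-PCR, normalized to ACTB/GAPDH/POLR2A.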

Read-out in test [16]: Cytochrome P450 (CYP2B6), CYP2B6 (gene 1555)
The test can be described thus: LTEA_HepaRG_CYP2B6: Life Technologies and Expression Analysis (LTEA) Assay for Cytochrome P450 (CYP2B6) using HepaRG (AID 2283481). The essentials:
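Using 48 h treatment of HepaRG cells in serum-free induction medium, concentrations spanned half-log steps from 100 uM in 0.5% DMSO vehicle. CYP2B6 mRNA induction or loss is scored by qRT-PCR against DMSO.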

Read-out in test [17]: Cytochrome P450 2C19 (Homo sapiens) (UniProt P33261)
The test can be described thus: LTEA_HepaRG_CYP2C19: Life Technologies and Expression Analysis (LTEA) Assay for CYP2C19 using HepaRG (AID 2283482). The essentials: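 Human HepaRG liver cells received test chemicals for 48 h (highest 100 uM, half-log dilutions in 0.5% DMSO). CYP2C19 mRNA induction or loss is read by multiplexed qRT-PCR and fitted in both directions versus vehicle.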

Read-out in test [18]: CYP2C8 (gene 1558)
The test can be described thus: LTEA_HepaRG_CYP2C8: Life Technologies and Expression Analysis (LTEA) Assay for CYP2C8 using HepaRG (AID 2283483). The method in brief:
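Differentiated human HepaRG cells were exposed for 48 h in serum-free induction medium to eight half-log concentrations up to 100 uM in 0.5% DMSO, in duplicate. CYP2C8 mRNA was measured by TaqMan qRT-PCR, normalized to ACTB, GAPDH and POLR2A, and fitted bidirectionally against DMSO.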

Read-out in test [19]: CYP2E1 (gene 1571)
Kind of test: LTEA_HepaRG_CYP2E1: Life Technologies and Expression Analysis (LTEA) Assay for CYP2E1 using HepaRG (AID 2283485). The essentials:
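HepaRG cells in serum-free induction medium exposed 48 h to test chemicals, 8 half-log concentrations up to 100 uM in 0.5% DMSO, duplicate. CYP2E1 mRNA by qRT-PCR, normalized to ACTB, GAPDH, POLR2A; bidirectional fit versus DMSO.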

Caspase-3 (Homo sapiens), sequence (P42574 whole entry, looked up): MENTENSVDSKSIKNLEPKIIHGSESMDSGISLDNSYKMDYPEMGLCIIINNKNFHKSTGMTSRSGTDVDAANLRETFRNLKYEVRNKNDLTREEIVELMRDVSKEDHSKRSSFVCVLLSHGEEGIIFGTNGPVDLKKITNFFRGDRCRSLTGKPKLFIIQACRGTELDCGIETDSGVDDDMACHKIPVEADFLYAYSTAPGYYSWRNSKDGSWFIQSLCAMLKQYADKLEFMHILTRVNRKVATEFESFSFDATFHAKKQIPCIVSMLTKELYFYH
Apoptosis regulator Bcl-2 (Homo sapiens), sequence (P10415 whole entry, looked up): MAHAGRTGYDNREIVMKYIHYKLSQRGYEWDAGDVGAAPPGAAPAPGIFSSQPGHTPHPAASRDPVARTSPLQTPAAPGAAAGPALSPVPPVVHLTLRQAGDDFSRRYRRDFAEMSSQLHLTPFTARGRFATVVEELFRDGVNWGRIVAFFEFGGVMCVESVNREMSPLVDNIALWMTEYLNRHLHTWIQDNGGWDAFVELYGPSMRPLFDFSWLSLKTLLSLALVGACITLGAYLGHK
Cytochrome P450 2C19 (Homo sapiens), sequence (P33261 whole entry, looked up): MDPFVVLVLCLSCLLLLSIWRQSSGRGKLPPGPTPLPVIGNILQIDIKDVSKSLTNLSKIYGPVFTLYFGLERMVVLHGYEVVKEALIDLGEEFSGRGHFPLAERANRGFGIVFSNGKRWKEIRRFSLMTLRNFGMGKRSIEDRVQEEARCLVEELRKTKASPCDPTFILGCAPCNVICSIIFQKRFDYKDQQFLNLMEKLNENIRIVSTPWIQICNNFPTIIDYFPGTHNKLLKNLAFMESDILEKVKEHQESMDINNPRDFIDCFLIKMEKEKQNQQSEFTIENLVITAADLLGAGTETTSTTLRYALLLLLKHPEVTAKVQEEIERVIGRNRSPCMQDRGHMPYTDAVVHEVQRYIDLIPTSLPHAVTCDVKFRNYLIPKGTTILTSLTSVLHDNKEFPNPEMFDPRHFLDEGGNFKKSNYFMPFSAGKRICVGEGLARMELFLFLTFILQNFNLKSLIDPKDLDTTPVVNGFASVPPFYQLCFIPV

In general, AC50 refers to the midpoint of the concentration-response curve, whichever way the signal moves. For the molecule `CC(C)(O)C(=O)Nc1ccc([N+](=O)[O-])c(C(F)(F)F)c1`, the result in test [1], in [2], in test [5], in test [6], in test [7] and in test [10] was inactive. Besides, the molecule was called inactive in [12], in [13], in test [17] and in test [18]. Further, the AC50 in test [3] was 0.0354 µM (active); in test [4] it was 0.0265 µM (active); in test [8], 0.0415 µM (active); in [9], 0.0349 µM (active); in test [11], 0.0296 µM (active); in [14], 0.0406 µM (active). The AC50 in test [15] is 0.0142 µM (active); in [16] it was 44.3 µM (active); in test [19], 37.1 µM (active).

As for `N#Cc1ccc(N(CC(N)=O)CC(F)(F)F)cc1C(F)(F)F`, the molecule was classed as inactive in [1], in [2], in [3], in test [4], in [5] and in test [6]. The call in [7], in test [8], in [9], in [10], in test [11] and in test [12] was inactive. Moreover, the outcome in test [13], in test [14], in test [15] and in [18] was inactive. Moreover, the figures for the AC50 in test [16], in test [17] and in test [19] were 0.159 µM (active), 19.3 µM (active) and 0.537 µM (active), respectively.

For `CC1=C2C[C@H]3[C@@H](CC=C4C[C@@H](O)CC[C@@]43C)[C@@H]2CC[C@]12O[C@@H]1C[C@H](C)CN[C@H]1[C@H]2C`, the result in test [1], in test [2], in test [3], in test [4], in test [5] and in [6] was inactive. The result in test [7], in [8], in test [9], in test [10], in test [11] and in test [12] was inactive. Moreover, the call in test [13], in [14], in test [15], in test [16], in [17] and in test [18] was inactive. Further, in [19], the outcome was inactive.

With `CC#Cc1cc(C)nc(Nc2ccccc2)n1`, the outcome in [1], in test [2], in [4], in test [5], in [6] and in test [9] was inactive. Besides, the molecule was called inactive in test [10], in [11], in test [12], in test [13] and in test [15]. Further, the half-maximal activity concentration (AC50) in test [3] was 50 µM (active); in [7], 26.4 µM (active); in [8] it was 13 µM (active); in test [14] it was 7.61 µM (active); in [16], 10.3 µM (active); in test [17] it was 24.9 µM (active). The AC50 in test [18] is 48 µM (active); in test [19] it was 13.6 µM (active).

The values are drawn from PubChem BioAssay (EPA / NIEHS).
